About 83,000 compounds went through this panel and 20% of them were active in at least one assay; those are over-represented in the sample as a whole.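 Growth was measured after 48 h exposure to one concentration of compound in 96-well plates. Values under 10 count as active.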 The source made the active and inactive calls.
Tests used:
Assay in all cases: NCI-60 one-dose screen, 48 h (100 = growth as untreated, 0 = no growth, -100 = all killed)
Conditions in all cases: 10 µM unless noted
[1] = test system: HCT-15 colon
[2] = test system: HT29 colon
[3] = test system: SNB-75 CNS
[4] = test system: SNB-19 CNS
[5] = test system: U251 CNS
[6] = test system: PC-3 prostate
[7] = test system: SK-MEL-5 melanoma
[8] = test system: UACC-62 melanoma
[9] = test system: LOX IMVI melanoma
[10] = test system: SK-MEL-28 melanoma
[11] = test system: EKVX NSCLC
[12] = test system: SN12C renal
[13] = test system: UO-31 renal
[14] = test system: TK-10 renal
[15] = test system: ACHN renal
[16] = test system: CAKI-1 renal
[17] = test system: A498 renal
[18] = test system: CCRF-CEM leukemia
[19] = test system: MOLT-4 leukemia

Measured: growth

CC(C)(C)c1cnc(CSc2cnc(NC(=O)C3CCNCC3)s2)o1
active: [2] -9.89% | [3] -39.5% | [5] 2.2% | [6] 0.914% | [7] -47.2% | [8] -49.7% | [9] 6.56% | [10] -12.8% | [13] -4.7% | [14] 5.16% | [15] 9.41% | [17] -31.7% | [18] 7.55% | [19] 0.905%
inactive: [1] 22.8% | [4] 12.4% | [11] 22.7% | [12] 11.8% | [16] 16.5%

COc1ccc(-c2cnc(-c3ccc(Cl)cc3)[nH]2)cc1OC
inactive: [1] 100% | [2] 97.6% | [3] 72.8% | [4] 96% | [5] 102% | [6] 81.3% | [7] 97.4% | [8] 94.6% | [9] 110% | [10] 104% | [11] 117% | [12] 91.6% | [13] 95.4% | [14] 139% | [15] 103% | [16] 121% | [17] 90.6% | [19] 106%
active: [18] -55.7%

Cc1nc(-c2cn3c(n2)-c2ccc(-c4cnn(C(C)(C)C(N)=O)c4)cc2OCC3)n(C(C)C)n1
active: [3] -5.53% | [7] 8.62% | [8] -22.6% | [10] 9.16% | [13] 5.32% | [14] 8.61% | [17] -31.3%
inactive: [1] 30.8% | [2] 10.5% | [4] 30.8% | [5] 23.5% | [6] 23.5% | [9] 11.6% | [11] 36.1% | [12] 25.7% | [15] 15.9% | [16] 21.1% | [18] 26.4% | [19] 15.2%

COc1cc2cc(NCc3ccc(F)cc3)nc(C)c2cc1OC
inactive: [1] 50.9% | [2] 11.9% | [3] 101% | [4] 43.8% | [5] 29.7% | [6] 48.2% | [7] 38.3% | [8] 27.8% | [10] 35.4% | [11] 78.7% | [12] 51% | [13] 49.6% | [14] 46.7% | [15] 60.4% | [16] 67% | [17] 27.4% | [18] 41.9% | [19] 35.2%
active: [9] 6.57%

CC(C)Nc1cc(-c2c[nH]c(C(=O)N[C@H](CO)c3cccc(Cl)c3)c2)c(Cl)cn1
inactive: [1] 25.1% | [3] 51.8% | [4] 51.3% | [5] 28% | [6] 34.9% | [8] 11.7% | [9] 14% | [11] 38.9% | [12] 52.2% | [13] 18.2% | [14] 16.2% | [15] 31% | [16] 35.3% | [18] 26.1% | [19] 12.6%
active: [2] 1.57% | [7] -7.93% | [10] 5.19% | [17] 4.24%

O=C1C=CC2(NN=C(c3ccccc3)N2c2cccc(Cl)c2)c2cccc(O)c21 (configuration not stated)
active: [7] -54.6% | [8] 3.48% | [9] 3.66%
inactive: [1] 23.8% | [2] 79.3% | [3] 57.5% | [4] 43.9% | [5] 24.1% | [6] 32.7% | [10] 35.8% | [11] 76.2% | [12] 41.6% | [13] 33.3% | [14] 118% | [15] 45.6% | [16] 90.7% | [17] 89.1% | [18] 70.9% | [19] 67.6%

CN1CCN(c2nc(C3=C(c4c[nH]c5ccccc45)C(=O)NC3=O)c3ccccc3n2)CC1
inactive: [1] 85.3% | [2] 11.6% | [3] 79.4% | [4] 87.5% | [5] 69.4% | [6] 108% | [7] 45.6% | [9] 80.4% | [11] 82.6% | [12] 92.3% | [13] 64% | [14] 47.3% | [15] 70.2% | [16] 54.9% | [17] 75.1% | [18] 100% | [19] 74.7%
active: [8] 6.81% | [10] 3.91%

O=C(CNc1nc(-c2ccc(Cl)cc2)cs1)Nc1ccc(-c2nc3ccccc3s2)cc1
inactive: [1] 110% | [2] 108% | [3] 77.8% | [4] 98.2% | [5] 91.6% | [6] 90.7% | [7] 87.7% | [8] 91.9% | [9] 95.6% | [10] 111% | [11] 102% | [12] 101% | [13] 75% | [14] 66.5% | [15] 105% | [16] 94.2% | [17] 102% | [18] 93% | [19] 92.7%
